Laboratory results: PubChem BioAssay AID567 (The Scripps Research Institute Molecular Screening Center, 2006)
About 370 (0.57%) of roughly 65,000 compounds were called active.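 How the source made its calls: active means activation above the screen-wide mean activation plus 3 SD (cut at about 19% in these data); inactive means the rest.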 The full list was thinned out, with actives kept by preference.

Target: 5-hydroxytryptamine receptor 1A (Homo sapiens) (UniProt P08908)
Assay: agonism at serotonin HTR1A receptor – cell-based, CHO, Ga15 NFAT-bla reporter, primary screen (AID 567);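 further: 0% = DMSO wells and 100% = 5-CT at EC100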
Settings: CHO 5-HT1a Ga15 NFAT-bla reporter, FRET ratio; at 10 µM; hits give high values; 0% basal, 100% maximal reference agonist

Sequence of 5-hydroxytryptamine receptor 1A (Homo sapiens) (P08908 whole entry, looked up): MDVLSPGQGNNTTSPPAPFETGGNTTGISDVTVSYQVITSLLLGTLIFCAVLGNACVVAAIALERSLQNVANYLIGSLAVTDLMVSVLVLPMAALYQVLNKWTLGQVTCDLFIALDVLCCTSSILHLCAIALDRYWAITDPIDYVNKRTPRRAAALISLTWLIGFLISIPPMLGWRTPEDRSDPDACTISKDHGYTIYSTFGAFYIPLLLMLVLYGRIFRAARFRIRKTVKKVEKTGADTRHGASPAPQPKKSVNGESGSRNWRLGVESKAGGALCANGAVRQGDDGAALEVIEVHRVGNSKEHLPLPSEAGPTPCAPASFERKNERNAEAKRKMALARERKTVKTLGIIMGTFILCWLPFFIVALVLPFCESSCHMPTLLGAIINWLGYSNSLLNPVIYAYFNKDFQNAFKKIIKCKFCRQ

activation, active:
CCC(=O)c1ccc(OCC(O)CN2CCN(c3cccc(C(F)(F)F)c3)CC2)cc1 (centres undefined) 36.5%
CCOc1ccccc1C1C(C(=O)OC)=CN(C)C=C1C(=O)OC 20.1%
N#Cc1cccc(CSc2nnc(CCCO)n2-c2ccccc2)c1 77%
O=C(Nc1ccc(Cl)cn1)c1cnn2cccnc12 193%

activation, inactive:
O=c1c(-c2ccc3c(c2)OCCO3)c(C(F)(F)F)oc2cc(O)cc(O)c12 2.15%
Cc1cc(NC(=O)c2cnn3cccnc23)n(-c2ccccc2)n1 1.07%
COc1cc2ccccc2cc1C(=O)Nc1ccc(S(=O)(=O)Nc2cc(C)on2)cc1 0.01%
O=C(NC1CCCCC1)c1ccc2c(=O)n(CC3CCCO3)c(=O)[nH]c2c1 (centres undefined) -3.15%
Cc1ccc(C(C)C)c(OCc2nnc(SCC(=O)Nc3nccs3)n2C)c1 -0.25%
CCCC(=O)Nc1ccccc1N1CCN(C(=O)c2ccccc2)CC1 0.59%
O=C(COC(=O)CCc1c[nH]c(=O)[nH]1)Nc1ccccc1Cl -0.97%
Cc1nc(NC(=O)CCC(=O)O)sc1C(=O)N(C)C -1.18%
CC(=O)NS(=O)(=O)c1ccccc1 -2.33%
COc1ccc(Cn2c(=O)sc3ccccc32)cc1OC 1.04%
O=C(O)C1CCCN(S(=O)(=O)c2cccc3cccnc23)C1 (centres undefined) -4.76%
COc1ccccc1N1CC(O)=C(c2nc3ccccc3s2)C1=N -3.98%
COc1ccccc1N(CC(=O)N1CCCCC1)S(=O)(=O)c1ccccc1 -2.64%
COc1ccc(C2C3=C(CC(C)(C)CC3=O)Oc3ncn4nc(-c5cccnc5)nc4c32)cc1OC (centres undefined) -3.54%
CCOC(=O)C1=C(C)NC(C)=C(C(=O)OCC)C1c1ccccn1 -1.2%
COC(=O)c1ccc(C2NC(=O)NC(C)=C2C(=O)N(C)C)cc1 (centres undefined) -3.69%
N#Cc1ccc(CSc2nnc(-c3ccccn3)n2-c2ccc(Cl)cc2)cc1 0.34%
CCOC(=O)Cn1c(=O)oc2cc(S(=O)(=O)N(C)Cc3ccco3)ccc21 -3.37%
Cc1ccc2c(c1)NCC(C(=O)NC1CCC(C)CC1)O2 (centres undefined) -2.41%
Cc1ccc(-n2nc3cc(Cl)c(NC(=O)c4ccco4)cc3n2)cc1 0.44%
CCOc1ccc2nc(SC(CC)C(=O)Nc3cc(C)on3)sc2c1 (centres undefined) 0.42%
COc1cccc(-n2c(Cc3cc(=O)[nH]c(=O)[nH]3)nnc2SCC(=O)Nc2ccccc2)c1 -5.6%
COc1ccc(CC(NC(C)=O)C(=O)NC2CCN(C(=O)Nc3ccc(C#N)cc3)CC2)cc1OC (centres undefined) 0.53%
O=C(NC1CCCCC1)n1c(=O)oc2cc(S(=O)(=O)N3CCCCC3)ccc21 1.83%
COc1cccc(C2/C(=C(/O)c3ccncc3)C(=O)C(=O)N2CCCN(C)C)c1 (centres undefined) -2.65%
O=C(c1ccc(S(=O)(=O)N2CCOCC2)cc1)N1CCN(c2ccccc2)CC1 -2.91%
CCOc1ccc(NS(=O)(=O)c2ccc(OCC(=O)NCCCOC)cc2)cc1 -1.21%
COc1ccc2c(c1OC)C(=O)OC2c1c(O)nc(SC)n(-c2ccccc2)c1=O (centres undefined) 1.4%
COc1ccc(NC(=O)CN(C)S(=O)(=O)c2ccccc2)cc1OC -0.21%
CCc1c(C)nc(N2CCN(Cc3ccccc3)CC2)[nH]c1=O -1.04%
Cc1cc(C)c(NC(=O)CS(=O)CC(=O)Nc2cccnc2)c(C)c1 (centres undefined) 0.42%
Cn1c(Cc2csc(N)n2)nnc1SC/C=C/c1ccccc1 0.48%
CCn1c(SCC(=O)Nc2cc(C)ccc2C)nnc1-c1cnccn1 -3.82%
CCOC(=O)C(C)Oc1cccc2c(=O)n(CC(=O)N3CCc4ccccc43)ccc12 (centres undefined) -0.82%
CCCNS(=O)(=O)c1ccc(CCC(=O)NCc2cccnc2)cc1 0.51%
CC1=C(C(=O)OCc2ccccc2)C(c2ccco2)n2ncnc2N1 (centres undefined) 2.82%
Cc1[nH]c2ccc(S(N)(=O)=O)cc2c1C -0.45%
Cc1cc(=O)cc(C)[nH]1 -2.27%
CCCOC(=O)CC1C(=O)NCCN1Cc1ccc(F)cc1 (centres undefined) 1.2%
CCCCC(=O)N1CC2(C)CN(C(=O)CCCC)CC(C)(C1)C2=O -3.12%
Cc1cccc(NC(=O)C2CCCN2S(=O)(=O)c2ccc(F)cc2)c1C (centres undefined) 0.24%
Cn1cc(S(=O)(=O)N2CCC(Cc3ccccc3)CC2)c(=O)n(C)c1=O -1.31%
c1ccc(Nc2n[nH]nc2-c2ccccc2)cc1 0.42%
COc1ccccc1CNC(=O)CCCn1c(=O)c2ccccc2n(CC(=O)NC2CCCC2)c1=O -2.51%
Cc1csc(NC(=O)NC2(C(F)(F)F)Oc3ccccc3O2)n1 1.56%
CCOC(=O)C1CCN(C(c2cc3cc(C)cc(C)c3[nH]c2=O)c2nnnn2C2CCCCC2)CC1 (centres undefined) -0.97%
CCOC(=O)NC(C(F)(F)F)(C(F)(F)F)P(=O)(c1ccccc1)c1ccccc1 -0.98%
Cn1c(=O)c2c(ncn2CC(=O)N2CCN(c3ccccc3)CC2)n(C)c1=O -0.49%
c1cnc(NC2C3CC4CC(C3)CC2C4)nc1 (centres undefined) -0.19%
CCOC(=O)C1(Cc2ccc(O)cc2)NC(c2ccccc2F)C2C(=O)N(C)C(=O)C21 (centres undefined) -1.57%
Cc1noc(C)c1COC(=O)Cn1c(C)nc2ccccc21 -2.62%
COc1ccc(NC(C)=O)cc1NC(=O)CN1CCN(c2ccccn2)CC1 -1.16%
O=c1ccc2cc(S(=O)(=O)N3CCN(c4ccccc4)CC3)ccc2o1 -2.8%
C=CCn1c(N)c(C(=O)OCC(C)C)c2nc3ccccc3nc21 0.61%
CN(C)/C=C1/Nc2ccccc2C1=O -1.11%
